Data from PubChem BioAssay (NCATS).
Records with an inconclusive call do not appear. Active and inactive are the calls of the source. Calls come from the whole dose curve; as a rule, active = well fitted inhibition curve with a large enough effect; inconclusive = small, poorly fitted or top-dose-only effect; inactive = flat fitted curve, though single readings scatter.

Legend:
Assay in all cases: qHTS profiling for inhibitors of Plasmodium falciparum proliferation (AID 504749); note: nearly all actives have a fitted effect of over 60% in size
Conditions in all cases: P. falciparum in erythrocytes, SYBR Green DNA, 72 h; series mostly up to 28.7 µM
[1] = tested on: CP192
Method in brief: (§1)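 Parasite proliferation within erythrocytes, 72 h exposure. Endpoint: SYBR Green I fluorescence after overnight lysis at room temperature. Controls: 0.29 uM artemisinin, DMSO.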

[2] = tested on: CP194
Method in brief: as §1

[3] = tested on: CP201
Method in brief: as §1

[4] = tested on: CP203
Method in brief: as §1

[5] = tested on: CP211
Method in brief: as §1

[6] = tested on: CP215
Method in brief: as §1

[7] = tested on: CP217
Method in brief: as §1

[8] = tested on: CP238
Method in brief: as §1

[9] = tested on: CP250
Method in brief: as §1

[10] = tested on: CP252
Method in brief: as §1

[11] = tested on: CP256
Method in brief: as §1

[12] = tested on: CP260
Method in brief: as §1

[13] = tested on: CP262
Method in brief: as §1

[14] = tested on: CP265
Method in brief: as §1

[15] = tested on: CP266
Method in brief: as §1

[16] = tested on: CP268
Method in brief: as §1

[17] = tested on: CP269
Method in brief: as §1

[18] = tested on: CP286
Method in brief: as §1

[19] = tested on: CP237
Method in brief: as §1

[20] = tested on: CP247
Method in brief: as §1

Measured: Potency

CCN1CCC[C@H]1CNC(=O)c1c(OC)ccc(Br)c1OC
not listed: [19] | [20]
inactive: all other assays above

CC/C(=C(/CC)c1ccc(O)cc1)c1ccc(O)cc1
not listed: [11] | [12] | [13]
inactive: all other assays above

CCOC(=O)COc1ccc2c(C)c(CCN(CC)CC)c(=O)oc2c1Cl
not listed: [8] | [10] | [11] | [14]
inactive: all other assays above

Oc1c(Cl)cc(Cl)cc1Sc1cc(Cl)cc(Cl)c1O
inactive: all assays above

CCOC(=O)n1ccn(C)c1=S
inactive: all assays above

C[C@H]1C[C@H]2[C@@H]3CCC4=CC(=O)C=C[C@]4(C)[C@@]3(Cl)[C@@H](O)C[C@]2(C)[C@@]1(O)C(=O)CO
inactive: all assays above

OCc1ccccc1O
inactive: all assays above

O=C1[C@H]2CCCC[C@H]2C(=O)N1CCCCN1CCN(c2nsc3ccccc23)CC1
not listed: [19]
inactive: all other assays above

CCCCCCCCCCCCCCCCCC(=O)OCC(O)CO (stereo not drawn)
inactive: all assays above

COC(=O)[C@H]1[C@H]2C[C@H]3c4[nH]c5ccccc5c4CCN3C[C@H]2CC[C@@H]1O
inactive: [1] | [2] | [3] | [4] | [5] | [6] | [13] | [15] | [16] | [17]

CC(C)COC(=O)OCN1C(=O)CN(CCN2CC(=O)N(COC(=O)OCC(C)C)C(=O)C2)CC1=O
inactive: all assays above

O=C1CCC(c2ccc(-n3ccnc3)cc2)=NN1
inactive: all assays above

CCCCN1CCCC1C(=O)Nc1c(C)cc(C)cc1C (stereo not drawn)
not listed: [15] | [19]
inactive: all other assays above
